Test results reported in PubChem BioAssay AID1578 (Sanford-Burnham Center for Chemical Genomics, 2009).
The whole screen tested about 290,000 compounds, of which about 3,000 (1%) were called active. For the sample, actives were picked, then their nearest neighbours and some compounds at random. Values without a mark were called inactive. Cut-off read from the data, not from the text of the source: active = inhibition mostly above about 36% (no sharp cut-off); inactive = mostly below about 34%.

Assay: NOD1 signaling inhibitors, primary screen, cell-based, luminescence, uHTS (AID 1578);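 note: HEK-293T reporter cells stimulated with the NOD1 agonist gamma-tri-DAP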
Conditions: NOD1-driven NF-kB luciferase reporter cells, at 4 µM, stronger effect = higher value

| SMILES | inhibition |
| --- | --- |
| COc1cc(/C=N/Nc2nc(-c3ccc(S(=O)(=O)N(C)C)cc3)cs2)ccc1O | 31.8% (active) |
| O=C(c1ccc2nc(Cc3cccc(Cl)c3)oc2c1)N1CCC[C@H]1CO | -34% |
| O=C(Cc1ccccc1)N/N=C/c1cc(Br)cs1 | 1.2% |
| O=C(O)C1CC1(c1ccccc1)c1ccccc1 (centres undefined) | -21.6% |
| COc1cccc2cc(C(=O)NCc3ccc(C)cc3)c(=N)oc12 | 18.3% |
| Cc1csc(NC(=O)CSc2nc(C(C)C)nc3ccccc23)n1 | 12.9% |
| COc1ccc(-n2c(C)cc(C3=NNC(=NC4CC4)SC3)c2C)cc1 | -7.5% |
| Cc1cc(C)c(S(=O)(=O)Nc2ccncc2)cc1C | -25.9% |
| CCCCCc1c(C)c(C#N)c2nc3ccccc3n2c1-n1ccnc1C | 15.8% |
| COc1ccc(-c2csc(NC(=O)c3cccs3)c2C(=O)O)cc1OC | -46.6% |
| Cc1cc(C)n(C(=O)/C(C#N)=C/N(C)C)n1 | -47.6% |
| CC(=O)Nc1cccc(C(=O)/C=C/c2ccc(/C=C/C(=O)c3cccc(NC(C)=O)c3)cc2)c1 | 85.5% (active) |
| O=C(CCC(=O)NCCCc1ccccc1)NCCCc1ccccc1 | 80.7% (active) |
| Cc1ccc(C(=O)Nc2ccc(CC(=O)O)cc2)o1 | -4.8% |
| COc1ccc(C(=O)/C=C/c2ccccc2C(F)(F)F)cc1 | -21.4% |
| COc1ccc(CCNC(=O)C/C(C)=N/NC(=O)c2ccc(N)cc2)cc1OC | -10.1% |
| COc1ccccc1-n1cnc2sc(-c3ccccc3)cc2c1=O | 30.1% |
| O=C(Nc1ccccc1)C1=C[C@H](c2csc3ccccc23)C[C@H](OCc2ccc(CO)cc2)O1 | -4.6% |
| CCOc1cc(CNc2ccccc2)cc(Br)c1OCC(=O)NC(C)(C)C | 4.8% |
| O=C(NCc1cn2ccccc2n1)c1ccc(Br)o1 | -10.7% |
| Cc1cccc(C(=O)Nc2nnc(S(=O)(=O)N3CCC(C)CC3)s2)c1 | 21.6% |
| O=c1cc(C(F)(F)F)[nH]c(=S)n1-c1ccccc1 | -3.4% |
| CCOC(=O)c1c(NC(=O)CSc2nnc(C)c(=O)[nH]2)sc(C)c1-c1ccc(C)cc1 | 43.1% (active) |
| O=C1CC(c2ccccc2F)c2cc3c(cc2N1)CCC3 (centres undefined) | 8.6% |
| CCc1nnc(NC(=O)C2CCN(c3cnccn3)CC2)s1 | -4.1% |

| SMILES | inhibition |
| --- | --- |
| O=C(O)CCc1[nH]c2ccccc2c1Sc1ccccc1 | 2.8% |
| CN(CC(=O)Nc1ccccc1Cl)C1CCCCC1 | -46.1% |
| Cc1ccccc1NC(=O)CSc1nc(N)c2c3c(sc2n1)CSC(C)(C)C3 | -19.5% |
| Cc1ccc2c(c1)C1CN(C)CCC1N2C(=S)NC(=O)c1ccc(Cl)cc1Cl (centres undefined) | -10.8% |
| CC(C)Nc1nnc(SCC(=O)Nc2ccc3c(c2)C(=O)c2ccccc2C3=O)s1 | 83.7% (active) |
| Cc1cc(SCC(=O)c2cccs2)n2nc(C)c(-c3ccccc3)c2n1 | 20.3% |
| Cc1nc(=S)c2c([nH]1)-c1ccccc1CC21CCCCC1 | 104% (active) |
| CCCC(=O)C1=C(O)C(C(=O)OC)C(C)(C)CC1=Nc1ccc(OC)cc1 (centres undefined) | -37.1% |
| Cc1nc(SCC(=O)N2CCCCC2)c2c(C)c(C)sc2n1 | -15.5% |
| C=CCn1c(C)cc(C2=NNC(=Nc3ccc(C)cc3)SC2)c1C | -66.7% |
| O=C(NCCOc1ccccc1)C1CCC(=O)N(CCCN2CCOCC2)C1 (centres undefined) | -28.6% |
| CCOC(=O)CSc1ccc(-c2nc3cc(C)c(C)cc3[nH]2)cn1 | -40.2% |
| O=C(CN1C(=O)COc2ccccc21)NCCN1CCOCC1 | -38% |
| Cc1ccc2nc(NC(=O)c3ccc(-c4nc5ccccc5s4)s3)sc2c1 | -74.1% |
| CN(C)S(=O)(=O)c1cccc(C(=O)Nc2ccccc2N2CCCCC2)c1 | -14.5% |
| C=C(CO)C1Cc2cc(C(C)=O)ccc2O1 (centres undefined) | -3.8% |
| Nc1ccc(Oc2cc(N)cc(Oc3ccccc3)c2)cc1 | -12.3% |
| COc1cccc2c1OC1(C)CC2/C(=C(\C)O)C(=O)N1 (centres undefined) | -20.8% |
| O=C(CCl)Nc1cccc(Oc2cnccn2)c1 | 32.3% (active) |
| CC(CNC(=O)COc1ccccc1)OC(=O)Nc1cccc(Cl)c1 (centres undefined) | 16.6% |
| O=C(CCl)c1ccc2c(c1)CCN2C(=O)C1CCCCC1 | 13% |
| COc1cc(OC)cc(-n2nnnc2SCC(=O)Nc2nc3c(s2)CCCC3)c1 | -3.7% |
| COc1ccc(C(=O)NNC2=Nc3cccc4cccc2c34)cc1 | 11.1% |
| O=C(CCl)Nc1ccc(N2CCCCCC2)cc1 | 65.3% (active) |
| COc1ccc(NC(=O)C2=CC(c3ccco3)=NS(=O)(=O)N2C)cc1OC | -21.6% |

| SMILES | inhibition |
| --- | --- |
| COc1ccc(/C=N/NC(=O)c2ccc(Br)cc2)c(OC)c1 | -40.4% |
| COc1ccc([N+](=O)[O-])cc1NC(=O)CSc1ccc2ccccc2c1 | 41.3% |
| CN(C)C(CNc1ncnc2sccc12)c1ccccc1 (centres undefined) | 4% |
| CCOC(=O)Cc1cnc(NC(=O)CSc2nc(C)c(CC)c(=O)[nH]2)s1 | -29.1% |
| N#Cc1c(NC(=O)CSc2nnc(-c3ccccc3O)n2-c2ccccc2)sc2c1CCCC2 | -23.8% |
| COc1cc(C(=O)NC2CC(C)(C)Cc3c2cnn3-c2ccccc2)cc(OC)c1OC (centres undefined) | -14.3% |
| Cc1cccc(-n2ncc3c2CCCC3NC(=O)c2ccc[n+]([O-])c2)c1C (centres undefined) | -3.9% |
| Cc1cccc(C(=O)Nc2ccc(C(=O)Nc3ccc(O)cc3)cc2)c1 | -22.1% |
| CC(C)c1ccccc1NC(=O)COC(=O)c1c2c(nc3ccccc13)CCN(Cc1ccccc1)C2 | 29.8% |
| O=C(NC1CCN(S(=O)(=O)c2cccc(F)c2)CC1)c1ccc(F)cc1 | -9.7% |
| O=c1c2nnn(-c3cccc(F)c3)c2ncn1Cc1ccccn1 | -4.3% |
| COc1ccc(Oc2ccc(/C=N/NC(=O)c3cccnc3)cc2[N+](=O)[O-])cc1 | -17.7% |
| BrC(=C\c1ccccc1)/C=N/n1cnnc1 | 66.7% (active) |
| COc1cccc(CN2CCN(C3CCOCC3)CC2CCO)c1 (centres undefined) | 2.6% |
| O=C1c2ccccc2-c2onc3c(Oc4ccccc4)cc(O)c1c23 | -15.3% |
| O=C(/C=C/c1cccc(O)c1)c1cccnc1 | -20.2% |
| COc1ccc(OC)c(CCNC(=O)c2ccccc2NC(=O)C2=C(C)OCCS2)c1 | -12.2% |
| CC(C)Oc1ccccc1/C=N/NC(=O)c1ccccc1Cl | 0.5% |
| COc1cccc(C2C(C#N)=C(N)Oc3cc(C)n(Cc4ccccn4)c(=O)c32)c1OC (centres undefined) | -19.6% |
| COC(=O)c1c(-c2ccccc2)csc1N1C(=O)Nc2ccccc2N1O | 37.8% (active) |
| COc1ccc(CNC(=O)CC(C)CC2=NS(=O)(=O)c3ccccc3N2)cc1 (centres undefined) | -5.1% |
| CCC(C)(C)NC(=S)Nc1ccccc1C | -38.1% |
| CCOC(=O)N1CCN(C(=O)CN(C2CCCCC2)S(=O)(=O)c2c(C)cc(C)cc2C)CC1 | -2.2% |
| O=C(NCc1cccc(C(F)(F)F)c1)C1CC(c2cccc(F)c2)=NO1 (centres undefined) | -5% |
| COc1ccc(C(=O)n2cnc3ccccc32)cc1 | -10.8% |

| SMILES | inhibition |
| --- | --- |
| O=C(NCc1ccccc1)C1CCC(CNS(=O)(=O)c2cccs2)CC1 (centres undefined) | -1.7% |
| O=C(OCc1ccc(Cl)cc1)c1cccnc1Cl | -33% |
| NC(=O)/C(=C\c1ccccc1)NC(=O)/C=C/c1ccccc1 | -19% |
| CC(=O)OC(C(=O)NC1CCCCC1)c1ccccc1F (centres undefined) | -33.2% |
| Clc1ncccc1-c1nnn(-c2ccccc2Br)n1 | -23.5% |
| Cc1ccc(C(=O)c2no[n+]([O-])c2C(=O)c2ccc(C)cc2)cc1 | 18% |
| C/C(=N\NC(=O)c1cccc2ccccc12)c1cccs1 | -68.3% |
| CCn1c(=O)c2cc(C(=O)NCc3cccs3)sc2c2ccccc21 | -17.9% |
| CCOc1ccc(NS(=O)(=O)c2ccc(NC(=O)C3CC3)cc2)cc1 | 23.9% |
| O=C(NNC1=C(C(=O)C(F)(F)F)CCC1)c1ccc(Cl)cc1 | 19.2% |
| CC(=O)NC1=C(NC2CCS(=O)(=O)C2)C(=O)c2ccccc2C1=O (centres undefined) | -32.3% |
| c1ccc(C2NCCn3cccc32)cc1 (centres undefined) | -14.6% |
| CCNc1nc(NC(C)C)nc(Oc2ccc(/C=N/O)cc2)n1 | -10.5% |
| Cc1c(O)ccc2c(CC(=O)N[C@@H](Cc3c[nH]c4ccccc34)C(=O)O)cc(=O)oc12 | -0.1% |
| COc1cccc(C(=O)NCc2ccc3c(c2)OCO3)c1OC | -33% |
| Cc1cc(C(=O)CSc2nnc(-c3ccco3)o2)c(C)n1CC1COc2ccccc2O1 (centres undefined) | 43.4% |
| CC1Cc2cc(S(=O)(=O)N3CCC(C(N)=O)CC3)ccc2N1C(=O)C1CC1 (centres undefined) | -42.9% |
| CCOC(=O)c1cnn(-c2ccc(C(F)(F)F)cn2)c1N | -92.9% |
| COc1ccc(-c2cc(-c3ccccc3)nc(Cl)n2)cc1OC | 12% |
| COc1ccc(CN(C)c2nc(-c3cccnc3)nc3ccccc23)cc1OC | 36.1% |
| Oc1[nH]c2ccc(Br)cc2c1N=NC(=S)Nc1ccc(F)cc1 | -7.9% |
| O=C(Nc1cccc(F)c1)N1CCC(n2c(=O)[nH]c3ccccc32)CC1 | -2.7% |
| CCOC(=O)c1ccc(Cl)c(NC(=O)c2ccc(-c3ccccc3)cc2)c1 | 104% (active) |
| Cc1nnc(NC(=O)CN2CCN(Cc3c(Cl)cccc3Cl)CC2)s1 | 2.8% |
